# Records with an inconclusive call do not appear. A call without a number means that no potency is given here. Active and inactive are the calls of the source. Calls follow the shape of the dose curve; as a rule, active = well fitted inhibition curve with a large enough effect; inconclusive = small, poorly fitted or top-dose-only effect; inactive = flat fitted curve, though single readings scatter. Square brackets hold non-standard residues; d marks the D form. Peptide text beside a SMILES is read from it. PhLac = O=C(O)[CH](O)Cc1ccccc1; NMeV = CN[CH](C(=O)O)C(C)C
# Tested on: CRL-7250
# Assay: qHTS assay to identify novel small-molecules to repurpose for Merkel cell carcinoma treatment (AID 1296009); also: nearly all actives have a fitted effect of over 60% in size
# Conditions: MCC and control cell lines, CellTiter-Glo viability, 72 h; series mostly up to 92 µM
# Outline: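 Cells exposed to NPC (8-point) and MIPE (11-point) compound dilutions for 72 hr at 37 degree celsius; viability read by CellTiter-Glo luminescence, normalized to no-cell and DMSO in-plate controls.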
Compound,Potency,outcome
CC/C(=C(\c1ccc(O)cc1)c1ccc(OCCNC)cc1)c1ccccc1,inactive,–
C[C@@H]1O[C@@H](O[C@H]2[C@H](O[C@H]3CC[C@@]4(C)C(CC[C@]5(C)C4CC=C4C6CC(C)(C)CC[C@]6(C(=O)O[C@@H]6O[C@H](CO[C@@H]7O[C@H](CO)[C@@H](O[C@@H]8O[C@@H](C)[C@H](O)[C@@H](O)[C@H]8O)[C@H](O)[C@H]7O)[C@@H](O)[C@H](O)[C@H]6O)CC[C@]45C)[C@]3(C)CO)OC[C@H](O)[C@@H]2O)[C@H](O)[C@H](O)[C@H]1O (stereo not given in full),–,inactive [at 9.27 µM]
C=C1CC23CC(=O)C4C(CO)(CO)CCCC4(C)C2CCC1C3 (stereo not given),inactive,–
NC(=O)[C@H]1CCCCc2c1[nH]c1ccc(Cl)cc21,inactive,–
CC(=O)C=C=C1C(C)(C)CC(O[C@@H]2O[C@H](CO)[C@@H](O)[C@H](O)[C@H]2O)CC1(C)O (stereo not given in full),inactive,–
C=C(C)C1CCC2(C(=O)O)CCC3(C(=O)O)C(CCC4C5(C)CCC(O)C(C)(C(=O)O)C5CCC43C)C12 (stereo not given),inactive,–
CC1(C)CC[C@]2(C(=O)O)CC[C@]3(C)C(=CCC4[C@@]5(C)CC[C@H](O[C@H]6O[C@H](C(=O)O)[C@@H](O)[C@H](O[C@@H]7O[C@H](CO)[C@H](O)[C@H](O)[C@H]7O)[C@H]6O)C(C)(C)C5CC[C@]43C)[C@@H]2C1 (stereo not given in full),–,inactive [at 9.27 µM]
CCOC(=O)c1ccc(NC2CCCCC2)c(N)c1,inactive,–
C[C@@H]1O[C@@H](O[C@@H]2[C@@H](O)[C@H](O[C@H]3[C@H](O[C@H]4CC[C@@]5(C)C(CC[C@]6(C)C5CC=C5[C@@H]7CC(C)(C)CC[C@]7(C(=O)O[C@@H]7O[C@H](CO)[C@@H](O)[C@H](O)[C@H]7O[C@@H]7O[C@@H](C)[C@H](O[C@@H]8O[C@@H](C)[C@H](O)[C@@H](O)[C@H]8O)[C@@H](O)[C@H]7O)CC[C@]56C)[C@@]4(C)CO)O[C@H](C(=O)O)[C@@H](O)[C@@H]3O)O[C@H](CO)[C@H]2O)[C@H](O)[C@H](O)[C@H]1O (stereo not given in full),–,inactive [at 9.27 µM]
CC(=O)NC(C(=O)OC1CCC(C)(C)C2CC=C3C(=O)OCC3C12C)C(C)C (stereo not given),inactive,–
O=C(Nc1ccccc1Br)NC1CCN(c2ccc(C(F)(F)F)cn2)C1 (stereo not given),inactive,–
COc1cc(O)cc(C)c1C(=O)OC1C(CO)OC(n2ccc(=O)[nH]c2=O)C1OC(C)=O (stereo not given),inactive,–
O=C([C@@H](Cc1cccc(C(F)(F)F)c1)NS(=O)(=O)c1cc(F)c2c(c1)CCNC2)N1CCCC1,inactive,–
O=C(O)c1cccc(C(=O)CCC2OC(n3cnc4c(=O)[nH]cnc43)C(O)C2O)c1 (stereo not given),inactive,–
CC1CCC2(OC1)OC1CC3C4CC=C5CC(O)CC(O[C@@H]6OC[C@@H](O)[C@H](O)[C@H]6O)C5(C)C4CCC3(C)C1(O)C2C (stereo not given in full),inactive,–
COC(=O)/C=C/C=C/C(=O)OC1C=C2COC(=O)C2(O)C2(C)CCCC(C)(C)C12 (stereo not given),inactive,–
CN(C)c1ccc(C2O[C@@H](c3ccccc3)C[C@H](c3ccccc3)O2)cc1 (stereo not given in full),inactive,–
CNc1cc2[nH]c(=O)n(-c3ccc(NC(=O)NS(=O)(=O)c4ccc(Cl)s4)cc3)c(=O)c2cc1F,inactive,–
CCCCNc1ccc(-c2ccc(CN3CCOCC3)cn2)c(NC2CCC(O)CC2)c1 (stereo not given),inactive,–
CC(=O)O[C@]1(C(C)=O)CC[C@H]2[C@@H]3CCC4=CC(=O)CCC4=C3[C@@H](c3ccc(N(C)C)cc3)C[C@@]21C,inactive,–

Compound,Potency,outcome
COCC1OC(OC(C)(C)C2CCC3(C)C=C(C4CCC5C4(C)CC(O)C4OC(C(C)(C)O)CCC45C)CCC3O2)C(NC(C)=O)C(O)C1O (stereo not given),inactive,–
Cc1ccc(Nc2nnc(-c3ccc([N+](=O)[O-])cc3)o2)cc1Cl,inactive,–
COc1cc2c(cc1OC)CN(C(=O)[C@@H](NCc1ccncc1)C(C)(C)C)CC2,inactive,–
O=c1c2cccnc2n(-c2cccc([N+](=O)[O-])c2)c(=O)n1Cc1ccncc1,inactive,–
COc1cc(CCCO)ccc1O[C@@H]1O[C@H](CO)[C@@H](O)[C@H](O)[C@H]1O,inactive,–
CC(C)=C1CC2[C@](C)(CC[C@@H](OC(=O)C3(C)OC3C)[C@@]2(C)O)CC1=O (stereo not given in full),inactive,–
CC(=O)c1c(O)cc2cccc3c2c1CC(C)(O)O3 (stereo not given),inactive,–
CC1(C)CC(=O)N(CCCCN2CCN(c3ncccn3)CC2)C(=O)C1,inactive,–
COc1cc(/C=C/C(=O)O[C@H]2[C@H](OC(=O)/C=C/c3cc(OC)c(O)c(OC)c3)O[C@H](CO[C@@H]3O[C@H](CO)[C@@H](O)[C@H](O)[C@H]3O)[C@@H](O)[C@@H]2O)ccc1O,inactive,–
CC(C)S(=O)(=O)NC[C@H](C)c1ccc(NC(=O)c2cc(F)cc(F)c2)cc1,inactive,–
O=C(/C=C/c1ccc(O)cc1)OC[C@H]1O[C@H](O[C@@]2(CO)O[C@@H](CO)[C@H](O)[C@H]2O)[C@H](O)[C@@H](O)[C@@H]1O,inactive,–
COc1c2c(c(C)c3c1C(=O)OC3)O[C@@]1(C)CC(O)C(C(C)(C)O)[C@](C)(CCC(=O)O)[C@H]1C2 (stereo not given in full),inactive,–
C=C(C)[C@@H]1CC[C@]2(C(=O)O)CC[C@]3(C)C(CCC4[C@]5(C)C(CC[C@]43C)C(C)(C)[C@@H](O)[C@@H]5C(=O)O)C12 (stereo not given in full),inactive,–
C=C1C(=O)OC2/C=C(\C)CC/C=C(\C(=O)O)CC/C=C(\C)CCC12 (stereo not given),inactive,–
COCCN(C)Cc1ccc2nc3sc(C(=O)N(C)C4CCCCC4)cn3c2c1,inactive,–
CC(C)C(C(=O)N1CCCC1C(=O)O)N(C)C(=O)C(O)Cc1ccccc1 (stereo not given) (H-[PhLac]-[NMeV]-Pro-OH; configuration not given here),inactive,–
CC1(C)CCC[C@@]2(C)[C@H]1[C@H](O)C=C1COC(=O)[C@@]12O,inactive,–
C[C@H](NC(c1cccc(C[P+](=O)O)c1)[C@H](C)O)c1ccc(Cl)c(Cl)c1 (stereo not given in full),inactive,–
COc1cccc(OC)c1-c1nc(C(=O)N[C@@H](CC(C)C)C(=O)O)cn1-c1ccnc2cc(Cl)ccc12,inactive,–
COc1ccc(CN2C(=O)C(=O)c3cc(S(=O)(=O)N4CCC[C@H]4COc4cccnc4)ccc32)cc1,inactive,–
